In PubChem BioAssay one finds inhibition data, which are given here for 40 compounds.

Molecules are shown by their SMILES. Several values for one entry are separate records, joined by “and”; a condition that tells them apart may be missing. Identical values can stand only once. A number with no mark means an inactive call. The rule behind the calls is not given here.

One test relates to Botulinum neurotoxin type F light chain protease (Clostridium botulinum). Put plainly: Botulinum neurotoxin type F light chain protease inhibition, multiplex microsphere flow cytometry, validation set (AID 588459). The conditions noted are these: multiplex microsphere protease substrate cleavage assay, at 10 µM, hits give high values. Background: Flow cytometry measures light scatter and fluorescence of single cells or particles in a stream.
As usually defined, the inhibition is the relative decrease from the control value, in per cent. `O=C1[C@@H]2CSCN2C(=O)CN1Cc1ccc(F)cc1`: the inhibition was 1.2%.
With `O=[N+]([O-])c1cc(/C=N/n2cnnc2)ccc1N1CCCC1`, the inhibition is -0.9%.
Still for that read-out and setting: to `Cc1cc(Cl)cc2c1NC(=O)[C@]21[C@@H]2C(=O)N(Cc3ccccc3)C(=O)[C@@H]2[C@@H]2CCCN21` belongs 2.1%; to `COc1ccccc1C(=O)N=C1NC(=O)CC2C(=O)NCCN12` (stereo not given), -2.8%.
Consider `COc1cc2c(cc1O)CCN(C(=O)c1ccco1)C2C` (stereo not given), for which the inhibition was 4.3%.
Still for that read-out and setting: the value for `O=C(NCCCCCc1nc2ccccc2[nH]1)c1ccccc1Cl` was 1.4%; that for `CCOC(=O)C(=O)N1CCN(c2ccccc2OC)CC1` was 1.5%; that for `COc1cccc2cc(-c3ccccc3)c(=O)oc12` was -1.9%.
Same read-out and setting: the value for `O=C(/C=C/c1ccccc1)c1ccccc1` was -1.7%; that for `O=C(NCc1ccccc1Cl)NC(=O)c1ccccc1` was -1.4%; that for `CC(=O)CCc1oc2ccccc2c1-c1ccccc1` was -0.7%.
Same read-out and setting: to `Cc1ncc([N+](=O)[O-])n1CC(O)CCl` (stereo not given) belongs 3.5%; to `CC1=NS(=O)(=O)c2cc(Cl)ccc2N1`, 1.4%.
For `Cc1ccc(Cl)c(Nc2ccccc2C(=O)O)c1Cl`, the inhibition is -4.5%.
For `COc1ccccc1OS(=O)(=O)c1ccc(NC(C)=O)cc1`, the inhibition is -1.9%.
In the case of `CCSC(=O)CCCCCCCCCCCO`, the inhibition is 2.8%.
`CC(C)COCC(CN(Cc1ccccc1)c1ccccc1)N1CCCC1` (stereo not given): the inhibition was 1.2%.
The same measure, in the same setting: the value for `O=C(CC1SC(=O)NC1=O)Nc1ccc(Cl)cc1` (stereo not given) was -1.9%.
On the same count and under the same terms, to `Cc1ccccc1NC(=O)c1c(C)cc(=O)oc1C` belongs -0.8%; to `O=C(/C=C/c1ccc(F)cc1)N1CC[C@@]2(O)CCCC[C@H]2C1`, -2.9%; to `O=C1OC(Nc2ccc3c(c2)OCO3)c2ccccc21` (stereo not given), 0.9%.
On to `CN/C(=C/[N+](=O)[O-])NCCSCc1ccc(CN(C)C)o1`, for which the inhibition was 0.1%.
Same read-out and setting: the value for `CCc1c(C(C)=O)oc2ccc3c(C)cc(=O)oc3c12` was -1.2%; that for `C(=C/c1nccc2c1[nH]c1ccccc12)/c1ccc2c(c1)OCO2` was 3.2%; that for `Cc1csc(-c2coc3cc(O)cc(C)c3c2=O)n1` was 0.3%.
On to `COc1ccc(CCN=CC2=C(O)CC(C)(C)CC2=O)cc1`, for which the inhibition was 1.2%.
On to `COc1ccc(NC(=O)C2OC3OC(C)(C)OC3C3OC(C)(C)OC23)cc1` (stereo not given), for which the inhibition was -1.2%.
Turning to `COc1ccc(C(=O)Nc2nc3ccccc3c(=O)[nH]2)cc1`, the inhibition was -3.3%.
Still for that read-out and setting: the value for `CC1(C)CC(CC(=O)O)(c2ccc(Cl)cc2)CCO1` (stereo not given) was 2.5%.
Same read-out and setting: the value for `COc1cccc(C2CCCN2Cc2nc(CCC(C)C)no2)c1` (stereo not given) was -2.5%; that for `Cc1cccc(Nc2ncccc2C(=O)O)c1C` was -2.7%; that for `O=C(/C=C/c1ccco1)NCc1ccc2c(c1)OCO2` was -2.9%.
As to `O=C(N1CCCC1)C12CC3CC(C1)CC(C(=O)N1CCCC1)(C3)C2`, the inhibition is -1.6%.
Still for that read-out and setting: the value for `CCCCCC#CCC#CCC#CCC#CCCCC(=O)O` was 5.7%; that for `CC(=O)OCC[N+](C)(C)C` was -3.2% and 0.5%; that for `Nc1cccc2nc3ccccc3cc12` was 4%.
Still for that read-out and setting: the value for `CS(=O)(=O)NCc1ccc(C(=O)NCc2ccccc2)cc1` was 2.9%; that for `CN1CCN(CC/C=C2/c3ccccc3Sc3ccc(S(=O)(=O)N(C)C)cc32)CC1` was 3.2%.
On the same count and under the same terms, the value for `O=C(CN1C(=O)C2CCc3[nH]c4ccccc4c3C2C1=O)N1CCCC1` (stereo not given) was 0.5%.
`CCc1nc2ccccc2c(NC(=O)CN2CC(C)CC(C)C2)c1C` (stereo not given): the inhibition was -2%.

In a further test the target is Botulinum neurotoxin type A (Clostridium botulinum) (UniProt P0DPI0). Put plainly: BoNT/A light chain protease inhibitors, biochemical, multiplex microsphere flow cytometry, validation set (AID 588460). The settings on record: at 10 µM, hits give high values.
Botulinum neurotoxin type A (Clostridium botulinum), sequence (P0DPI0 whole entry, looked up): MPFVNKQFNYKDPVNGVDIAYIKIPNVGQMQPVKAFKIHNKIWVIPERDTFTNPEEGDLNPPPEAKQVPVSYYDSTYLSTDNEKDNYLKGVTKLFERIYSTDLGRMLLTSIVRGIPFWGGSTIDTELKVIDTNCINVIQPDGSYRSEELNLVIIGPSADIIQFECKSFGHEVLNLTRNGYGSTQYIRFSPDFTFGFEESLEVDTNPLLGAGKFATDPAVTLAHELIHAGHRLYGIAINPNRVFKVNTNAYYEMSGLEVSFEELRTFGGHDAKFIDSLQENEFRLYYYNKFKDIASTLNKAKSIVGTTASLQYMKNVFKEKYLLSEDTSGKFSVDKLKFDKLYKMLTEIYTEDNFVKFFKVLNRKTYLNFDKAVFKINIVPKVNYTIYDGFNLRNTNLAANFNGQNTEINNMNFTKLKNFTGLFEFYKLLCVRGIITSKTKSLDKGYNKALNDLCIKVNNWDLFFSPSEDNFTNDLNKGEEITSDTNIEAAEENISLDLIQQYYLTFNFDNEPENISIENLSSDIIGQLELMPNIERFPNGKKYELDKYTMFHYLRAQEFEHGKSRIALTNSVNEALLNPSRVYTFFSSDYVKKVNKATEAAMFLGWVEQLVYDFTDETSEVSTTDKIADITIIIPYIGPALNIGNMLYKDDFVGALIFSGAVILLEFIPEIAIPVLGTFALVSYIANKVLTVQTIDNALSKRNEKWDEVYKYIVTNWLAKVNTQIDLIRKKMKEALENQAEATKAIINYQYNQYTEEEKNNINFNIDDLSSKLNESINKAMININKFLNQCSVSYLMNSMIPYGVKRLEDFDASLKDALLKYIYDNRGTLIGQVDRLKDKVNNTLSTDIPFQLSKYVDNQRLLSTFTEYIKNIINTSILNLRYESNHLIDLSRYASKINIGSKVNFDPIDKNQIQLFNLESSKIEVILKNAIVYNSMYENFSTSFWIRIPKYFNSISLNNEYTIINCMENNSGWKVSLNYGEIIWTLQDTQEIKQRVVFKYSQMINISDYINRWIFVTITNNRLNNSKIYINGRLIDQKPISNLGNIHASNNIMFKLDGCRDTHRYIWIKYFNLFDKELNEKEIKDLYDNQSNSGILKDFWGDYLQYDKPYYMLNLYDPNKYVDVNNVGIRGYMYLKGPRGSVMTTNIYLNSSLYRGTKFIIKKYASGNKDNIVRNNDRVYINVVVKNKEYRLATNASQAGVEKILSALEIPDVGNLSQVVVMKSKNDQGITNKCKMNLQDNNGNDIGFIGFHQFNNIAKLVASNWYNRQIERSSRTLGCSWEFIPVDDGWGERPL
In the case of `O=C1[C@@H]2CSCN2C(=O)CN1Cc1ccc(F)cc1`, the inhibition was 0.7%.
Still for that read-out and setting: to `O=[N+]([O-])c1cc(/C=N/n2cnnc2)ccc1N1CCCC1` belongs -0.6%; to `Cc1cc(Cl)cc2c1NC(=O)[C@]21[C@@H]2C(=O)N(Cc3ccccc3)C(=O)[C@@H]2[C@@H]2CCCN21`, 1.7%; to `COc1ccccc1C(=O)N=C1NC(=O)CC2C(=O)NCCN12` (stereo not given), -1.5%.
In the case of `COc1cc2c(cc1O)CCN(C(=O)c1ccco1)C2C` (stereo not given), the inhibition is 1%.
On the same count and under the same terms, to `O=C(NCCCCCc1nc2ccccc2[nH]1)c1ccccc1Cl` belongs 0.3%; to `CCOC(=O)C(=O)N1CCN(c2ccccc2OC)CC1`, -1.1%.
Still for that read-out and setting: the value for `COc1cccc2cc(-c3ccccc3)c(=O)oc12` was -1.7%; that for `O=C(/C=C/c1ccccc1)c1ccccc1` was -0.6%.
Still for that read-out and setting: to `O=C(NCc1ccccc1Cl)NC(=O)c1ccccc1` belongs 0.8%.
As to `CC(=O)CCc1oc2ccccc2c1-c1ccccc1`, the inhibition is -1.4%.
On to `Cc1ncc([N+](=O)[O-])n1CC(O)CCl` (stereo not given), for which the inhibition was -0.1%.
In the case of `CC1=NS(=O)(=O)c2cc(Cl)ccc2N1`, the inhibition was -0.3%.
The same measure, in the same setting: to `Cc1ccc(Cl)c(Nc2ccccc2C(=O)O)c1Cl` belongs 0.2%; to `COc1ccccc1OS(=O)(=O)c1ccc(NC(C)=O)cc1`, 1.2%.
On to `CCSC(=O)CCCCCCCCCCCO`, for which the inhibition was 1.5%.
As to `CC(C)COCC(CN(Cc1ccccc1)c1ccccc1)N1CCCC1` (stereo not given), the inhibition was -1.8%.
Still for that read-out and setting: the value for `O=C(CC1SC(=O)NC1=O)Nc1ccc(Cl)cc1` (stereo not given) was 0.8%; that for `Cc1ccccc1NC(=O)c1c(C)cc(=O)oc1C` was -0.1%; that for `O=C(/C=C/c1ccc(F)cc1)N1CC[C@@]2(O)CCCC[C@H]2C1` was -2.2%.
Same read-out and setting: the value for `O=C1OC(Nc2ccc3c(c2)OCO3)c2ccccc21` (stereo not given) was -1.8%.
As for `CN/C(=C/[N+](=O)[O-])NCCSCc1ccc(CN(C)C)o1`, the inhibition was 0.1%.
Still for that read-out and setting: the value for `CCc1c(C(C)=O)oc2ccc3c(C)cc(=O)oc3c12` was -2.4%; that for `C(=C/c1nccc2c1[nH]c1ccccc12)/c1ccc2c(c1)OCO2` was 6.7%.
As to `Cc1csc(-c2coc3cc(O)cc(C)c3c2=O)n1`, the inhibition is 1.7%.
In the case of `COc1ccc(CCN=CC2=C(O)CC(C)(C)CC2=O)cc1`, the inhibition was -0.7%.
Still for that read-out and setting: the value for `COc1ccc(NC(=O)C2OC3OC(C)(C)OC3C3OC(C)(C)OC23)cc1` (stereo not given) was 1.3%; that for `COc1ccc(C(=O)Nc2nc3ccccc3c(=O)[nH]2)cc1` was -2.3%.
On the same count and under the same terms, to `CC1(C)CC(CC(=O)O)(c2ccc(Cl)cc2)CCO1` (stereo not given) belongs -1.9%; to `COc1cccc(C2CCCN2Cc2nc(CCC(C)C)no2)c1` (stereo not given), -0.8%.
The same measure, in the same setting: to `Cc1cccc(Nc2ncccc2C(=O)O)c1C` belongs -1.6%.
As to `O=C(/C=C/c1ccco1)NCc1ccc2c(c1)OCO2`, the inhibition is -0.4%.
On the same count and under the same terms, to `O=C(N1CCCC1)C12CC3CC(C1)CC(C(=O)N1CCCC1)(C3)C2` belongs -2.5%.
The same measure, in the same setting: the value for `CCCCCC#CCC#CCC#CCC#CCCCC(=O)O` was -0.6%.
Regarding `CC(=O)OCC[N+](C)(C)C`, the inhibition was 0.2% and -1.8%.
As to `Nc1cccc2nc3ccccc3cc12`, the inhibition was 2.3%.
For the compound `CS(=O)(=O)NCc1ccc(C(=O)NCc2ccccc2)cc1`, the inhibition is 0.5%.
Take `CN1CCN(CC/C=C2/c3ccccc3Sc3ccc(S(=O)(=O)N(C)C)cc32)CC1`: the inhibition was 0.9%.
Still for that read-out and setting: the value for `O=C(CN1C(=O)C2CCc3[nH]c4ccccc4c3C2C1=O)N1CCCC1` (stereo not given) was 1.1%; that for `CCc1nc2ccccc2c(NC(=O)CN2CC(C)CC(C)C2)c1C` (stereo not given) was 0.8%.
